Screen size: about 310,000 compounds; about 14,000 (4.5%) showed an effect of 50% or more. The effect is printed as a negative number. For the sample, strong results were picked, then their nearest neighbours and some compounds at random.
Target: human ether-à-go-go-related gene (hERG) potassium channel (human, UniProt Q12809)
Assay: primary screen, population patch clamp on CHO cells stably expressing hERG; higher = less effect of the substance
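Further: peak tail current of the secondary pulse compared with the same well before compound.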

Sequence of human ether-à-go-go-related gene (hERG) potassium channel (Q12809 whole entry, looked up): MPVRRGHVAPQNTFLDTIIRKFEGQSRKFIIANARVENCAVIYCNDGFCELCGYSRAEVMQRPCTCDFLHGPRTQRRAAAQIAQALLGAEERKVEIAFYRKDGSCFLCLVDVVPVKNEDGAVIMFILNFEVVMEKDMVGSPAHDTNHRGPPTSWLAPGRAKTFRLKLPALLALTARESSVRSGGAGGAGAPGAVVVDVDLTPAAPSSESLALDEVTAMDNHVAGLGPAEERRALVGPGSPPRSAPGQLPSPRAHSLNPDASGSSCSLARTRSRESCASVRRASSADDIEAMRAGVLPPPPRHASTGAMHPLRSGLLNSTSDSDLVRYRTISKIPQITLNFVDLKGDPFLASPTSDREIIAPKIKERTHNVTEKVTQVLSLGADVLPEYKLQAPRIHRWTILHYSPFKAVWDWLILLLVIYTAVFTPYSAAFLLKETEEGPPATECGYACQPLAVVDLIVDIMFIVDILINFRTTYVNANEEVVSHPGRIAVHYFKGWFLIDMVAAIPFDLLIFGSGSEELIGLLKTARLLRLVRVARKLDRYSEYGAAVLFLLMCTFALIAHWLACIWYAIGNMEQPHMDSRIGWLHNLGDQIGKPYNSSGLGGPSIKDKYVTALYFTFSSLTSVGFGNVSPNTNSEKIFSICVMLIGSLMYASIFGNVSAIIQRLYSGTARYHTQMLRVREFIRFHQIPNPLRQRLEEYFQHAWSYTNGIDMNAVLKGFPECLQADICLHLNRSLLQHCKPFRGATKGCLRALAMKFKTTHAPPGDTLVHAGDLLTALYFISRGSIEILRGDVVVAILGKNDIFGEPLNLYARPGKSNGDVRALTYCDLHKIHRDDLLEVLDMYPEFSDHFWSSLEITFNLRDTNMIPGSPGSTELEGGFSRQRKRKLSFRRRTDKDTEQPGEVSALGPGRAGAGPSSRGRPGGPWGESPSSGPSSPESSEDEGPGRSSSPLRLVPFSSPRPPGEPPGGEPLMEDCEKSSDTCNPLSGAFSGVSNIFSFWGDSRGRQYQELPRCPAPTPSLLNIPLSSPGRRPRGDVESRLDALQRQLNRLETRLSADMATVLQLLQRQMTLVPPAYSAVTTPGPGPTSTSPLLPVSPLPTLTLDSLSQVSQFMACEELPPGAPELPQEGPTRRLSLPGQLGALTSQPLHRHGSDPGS

Going from `COc1ccc(CCN2C(=O)N[C@@H](CCC(=O)O)C2=O)cc1` to `COc1ccc(CC(=O)NCc2nnc(SCC(=O)Nc3nccs3)n2-c2ccccc2)cc1`, the “hERG current change (%, negative = inhibition) at 10uM” value falls from 19% to 2.7%.

Going from `COc1ccc(N2CCN(C(C)=C3C(=O)c4ccccc4C3=O)CC2)cc1` to `CC(=C1C(=O)c2ccccc2C1=O)N1CCN(c2ccc(F)cc2)CC1`, the “hERG current change (%, negative = inhibition) at 10uM” value falls from -53.3% to -69.8%.

First: COC(=O)N1CCN(c2ccc(OC)cc2)CC1
Second: COc1ccc(N2CCN(C(=O)C(OC(C)=O)c3ccccc3)CC2)cc1 (stereo not drawn)
The “hERG current change (%, negative = inhibition) at 10uM” value of the first is higher: 4.33% for the first, -0.89% for the second.

First: C/C(=C/c1ccccc1)C(=O)N1CCN(c2ccc(F)cc2)CC1
Second: CC(=C1C(=O)c2ccccc2C1=O)N1CCN(c2ccccn2)CC1
The “hERG current change (%, negative = inhibition) at 10uM” value of the first is lower: -42.2% for the first, -28.3% for the second.

Compared with `O=C(NC1CCCCC1)NC1C2CC3CC(C2)CC1C3` (stereo not drawn), `CCOc1ccc(-n2c(SCC(=O)NC)nnc2-c2ccco2)cc1` is lower in “hERG current change (%, negative = inhibition) at 10uM” value: -6.14% for the first, -27.5% for the second.

First: CCCNC(=S)Nc1ccc(Cl)cc1C
Second: CC(C)Oc1ccc(C(CC(=O)O)NC(=O)Cc2ccc(Cl)cc2)cc1 (stereo not drawn)
The “hERG current change (%, negative = inhibition) at 10uM” value of the first is lower: 1.16% for the first, 24.8% for the second.

First: Cc1ccc(S(=O)(=O)NCCNC(=O)c2ccccc2)cc1
Second: CCOC(=O)CSc1nnc(Cc2ccccc2)n1-c1ccc(C)cc1
The “hERG current change (%, negative = inhibition) at 10uM” value of the first is higher: 12.4% for the first, -37.4% for the second.

Compared with `COc1ccc(-n2c(Cc3cccn3C)nnc2SCC(=O)Nc2nccs2)cc1`, `COc1ccc(-n2c(Cc3cccn3C)nnc2SCC(=O)Nc2nc(C)cs2)cc1` is higher in “hERG current change (%, negative = inhibition) at 10uM” value: -9.82% for the first, -6.16% for the second.

Going from `CCOC(=O)CN(C(=O)CSc1nnc(Cc2ccccc2)n1-c1ccc(C)cc1)c1ccccc1` to `CCOC(=O)CN(C(=O)CSc1nnc(C)n1-c1ccccc1)c1ccccc1`, the “hERG current change (%, negative = inhibition) at 10uM” value rises from -59.2% to 6.79%.

First: CCOc1ccccc1-n1c(SCC(=O)Nc2nccs2)nnc1-c1ccoc1C
Second: CCOc1ccc(-n2c(SCC(=O)Nc3nccs3)nnc2-c2ccoc2C)cc1
The “hERG current change (%, negative = inhibition) at 10uM” value of the first is higher: -5.08% for the first, -56.1% for the second.

First: COc1ccc(-n2c(SCC(=O)Nc3nc(C)cs3)nnc2-c2ccoc2C)cc1
Second: COc1ccc(-n2c(SCC(=O)Nc3nccs3)nnc2-c2ccccc2)cc1
The “hERG current change (%, negative = inhibition) at 10uM” value of the first is lower: -81% for the first, -62.5% for the second.

Compared with `Cc1csc(NC(=O)CSc2nnc(-c3ccoc3C)o2)n1`, `Cc1cc(C)cc(NC(=O)Cn2c(-c3ccccc3Cl)nc3ccccc32)c1` is higher in “hERG current change (%, negative = inhibition) at 10uM” value: 4.99% for the first, 5.5% for the second.

— publication PMC4336329 (PLoS ONE, 2015)
